{"source": "PubChem BioAssay AID2314", "about": "(National Center for Advancing Translational Sciences (NCATS), 2010)", "note": "Out of some 300,000 compounds screened, about 37,000 (12%) were called active. This excerpt belongs to a sample that is enriched for actives. Unmarked numbers belong to inactive results. No stated cut-off is given here; in the data, active means max response mostly above about 13% (no sharp cut-off); inactive means mostly below about 14%.", "data": [{"assay": "Cycloheximide Counterscreen for Small Molecule Inhibitors of Shiga Toxin; further: read at 38.3 µM for the half of the compounds with a filed dose; 0% is about no effect", "conditions": "cell reporter, cycloheximide protein synthesis inhibition counterscreen; active compounds read high", "values": [{"compound": "CCOc1ccc(C(O)Cn2c(=N)n(CCN3CCCCC3)c3ccccc32)cc1", "note": "(stereo unspecified)", "max response": "-4.27%"}, {"compound": "CCC1C=C(c2ccccc2)C=CN=C1N(CC)CC", "note": "(stereo unspecified)", "max response": "-0.252%"}, {"compound": "COc1ccc(S(=O)(=O)N2CCCC(C(=O)Nc3ccc(NC(=O)c4ccccn4)cc3)C2)cc1", "note": "(stereo unspecified)", "max response": "40.2% (active)"}, {"compound": "COC(=O)c1c(NC(=O)CN2C(=O)NC(CCc3ccccc3)C2=O)sc2c1CCCCC2", "note": "(stereo unspecified)", "max response": "-2.51%"}, {"compound": "COc1cc(Cl)c(C)cc1NC(=O)COC(=O)c1cc(SC)ccc1Cl", "max response": "-1.86%"}, {"compound": "COC(=O)C1=CN(Cc2ccc(OC)cc2)C=C(C(=O)OC)C1c1ccc(O)c(OC)c1", "max response": "-3.7%"}, {"compound": "CCN(C(=O)COc1cccnc1[N+](=O)[O-])C1CCS(=O)(=O)C1", "note": "(stereo unspecified)", "max response": "-3%"}, {"compound": "COc1ccc(CN2CN(C3CCCC3)CSC2=S)cc1", "max response": "3.32%"}, {"compound": "CC(C)c1nc2sc3c(c2c(=O)n1N)CC(C)(C)OC3", "max response": "11.6%"}, {"compound": "CCN(CC)CCCNC(=O)c1cc(-c2cccc(Cl)c2)on1", "max response": "0.892%"}, {"compound": "Cc1ccc(C)c(NC(=O)c2ccc(OC(=O)c3ccco3)cc2)c1", "max response": "12.4%"}, {"compound": "COc1cc(CC(=O)NCc2cccs2)cc(OC)c1OC", "max response": "0.388%"}, {"compound": "COc1cccc(CC2(CO)CCCN(CC3=Cc4cc(OC)ccc4OC3)C2)c1", "note": "(stereo unspecified)", "max response": "-0.657%"}, {"compound": "O=C1/C(=C/c2cccs2)SC(=S)N1C1CCS(=O)(=O)C1", "note": "(stereo unspecified)", "max response": "-0.776%"}, {"compound": "COc1cccc(C(=O)Nc2cc3c(cc2Br)OCCCO3)c1", "max response": "86.1% (active)"}, {"compound": "COc1cc(/C=C/C(=O)O)cc(S(=O)(=O)Nc2ccccc2C(=O)NCCc2ccccc2)c1OC", "max response": "41.8% (active)"}, {"compound": "Cc1ccc(S(=O)(=O)N(CC(=O)N2CCc3ccccc3C2)c2cccc(Cl)c2)cc1", "max response": "-3.56%"}, {"compound": "CN(C(=O)CCN1C(=O)/C(=C/c2ccccc2F)SC1=S)C1CCS(=O)(=O)C1", "note": "(stereo unspecified)", "max response": "4.42%"}, {"compound": "O=C(NC(=S)N1CCc2ccccc21)c1ccco1", "max response": "8.62%"}, {"compound": "COc1ccc(C(=O)NC(C)Cn2nc(C)cc2C)cc1OC1CCN(C(C)=O)CC1", "note": "(stereo unspecified)", "max response": "-1.29%"}, {"compound": "Cn1cc(CNC(=O)c2ccc(OC3CCN(Cc4ccccn4)CC3)cc2)cn1", "max response": "9.98%"}, {"compound": "COc1ccc(/C=N/OCc2ccccc2C#N)c(OC)c1", "max response": "38% (active)"}, {"compound": "N#CC1=C(N)Oc2c(sc3ccccc23)C1c1ccco1", "note": "(stereo unspecified)", "max response": "28.9% (active)"}, {"compound": "O=C(NCCS(=O)(=O)c1ccc(Br)cc1)c1ccccc1Cl", "max response": "-3.1%"}, {"compound": "CCOC(=O)c1cccc(NC(=O)CCc2nnc3ccc(N4CCOCC4)nn23)c1", "max response": "0.592%"}, {"compound": "Cc1c(NC(=O)CSCc2ccccc2)cccc1C(=O)O", "max response": "10.7%"}, {"compound": "CCOC(=O)CSc1nc2ccc(C)cc2[nH]1", "max response": "17% (active)"}, {"compound": "Cc1[nH]c2ccccc2c1C(=O)CN1CCCC(C)C1", "note": "(stereo unspecified)", "max response": "4.44%"}, {"compound": "C=CCNc1cnn(-c2ccc(C)cc2)c(=O)c1Cl", "max response": "66.7% (active)"}, {"compound": "C=C(C)C(=O)Nc1cccc(C(C)=O)c1", "max response": "-4.07%"}, {"compound": "Cc1ccc(Nc2nnc(SCc3ccccc3)s2)cc1", "max response": "24.5% (active)"}, {"compound": "Fc1ccc2nc(Nc3nc4c(s3)CCCC4)sc2c1", "max response": "40.4% (active)"}, {"compound": "O=C(COC(=O)c1ccc(Oc2ccccc2)cc1)Nc1nnc(-c2ccccc2)o1", "max response": "13.5%"}, {"compound": "COc1ccc(S(=O)(=O)Nc2ccc(O)c(Sc3nc4ccccc4s3)c2)cc1", "max response": "1.12%"}, {"compound": "O=C(NCc1ccccn1)c1cc(Br)ccc1Cl", "max response": "17.7%"}, {"compound": "COc1ccc(N(CC(=O)N2CCOCC2)S(=O)(=O)c2ccccc2)cc1Cl", "max response": "-0.709%"}, {"compound": "CNc1ccc(SC#N)cc1", "max response": "-2%"}, {"compound": "COc1ccc(Cc2cc(-c3ccc(F)cc3)n[nH]c2=O)cc1", "max response": "16.2% (active)"}, {"compound": "CC(C)(C)c1ccc(C(=O)N2CCN(CCNC(=O)C(=O)Nc3ccc(F)cc3)CC2)cc1", "max response": "5.93%"}, {"compound": "CCCCSc1nnc(-c2ccc(C)cc2)o1", "max response": "40.6% (active)"}, {"compound": "CCn1c(SCC(=O)Nc2nc3ccc(OC)cc3s2)nnc1-c1ccoc1C", "max response": "23.1% (active)"}, {"compound": "CCN(C(=O)CSc1ncn[nH]1)c1cccc2ccccc12", "max response": "4.43%"}, {"compound": "CCc1cccc2c(=O)c(C(=O)NCCCOC)c[nH]c12", "max response": "-0.768%"}, {"compound": "Cn1c(=O)c2c(SCC(=O)NCC3CCCO3)nc(CC(C)(C)C)nc2n(C)c1=O", "note": "(stereo unspecified)", "max response": "0.724%"}, {"compound": "Cc1ccccc1N/N=C/c1ccc(N2CCOCC2)cc1", "max response": "21.1% (active)"}, {"compound": "CC(/C=C/c1ccccc1)=N\\NC(=O)C1CC1(C)c1ccccc1", "note": "(stereo unspecified)", "max response": "-2.65%"}, {"compound": "CCc1n[nH]c(=S)n1/N=C/c1c[nH]c2ccc(Br)cc12", "max response": "-1.29%"}, {"compound": "C=CCN(CC=C)S(=O)(=O)c1ccc(C(=O)Nc2sc3c(c2C(N)=O)CCCCC3)cc1", "max response": "3.07%"}, {"compound": "O=C(Nc1ccc(-c2cscn2)cc1)C1CCCN(Cc2ccc(CO)o2)C1", "note": "(stereo unspecified)", "max response": "10.2%"}, {"compound": "O=C(NN1C(=O)C2C(C1=O)C1C=CC2C12CC2)c1ccccc1Cl", "note": "(stereo unspecified)", "max response": "0.62%"}, {"compound": "CCC(C(=O)NC1CCCCC1)N(C(=O)c1snc(C(N)=O)c1N)c1ccc(OC)cc1OC", "note": "(stereo unspecified)", "max response": "-5.48%"}, {"compound": "CS(=O)(=O)c1ccc(Cl)c(NC(=O)Nc2ccccc2)c1", "max response": "-1.05%"}, {"compound": "Cc1cccc(C)c1NC(=O)N1CC(C)OC(C)C1", "note": "(stereo unspecified)", "max response": "-0.915%"}, {"compound": "CCCOc1ccc(NC(=O)C2OC3OC(C)(C)OC3C3OC(C)(C)OC23)cc1", "note": "(stereo unspecified)", "max response": "10.8%"}, {"compound": "CCCCn1c(O)c(C(CC)=NCc2ccco2)c(=O)[nH]c1=O", "max response": "-4.03%"}, {"compound": "COc1ccccc1N1CCN(C(=O)CSc2ncnc3c2cnn3-c2ccc(C)c(C)c2)CC1", "max response": "44.7% (active)"}, {"compound": "Cc1ccsc1/C=N/NC(=O)Cc1cc(=O)[nH][nH]1", "max response": "4.08%"}, {"compound": "Cc1nc(-c2ccccc2)sc1-c1nnc(C2CC2)o1", "max response": "38.7% (active)"}, {"compound": "O=C1COc2ccc(S(=O)(=O)Nc3ccc(OC(F)(F)F)cc3)cc2N1", "max response": "-6.66%"}, {"compound": "Cc1nn(C(C)(C)C)c(OC(=O)CC(C)C)c1S(=O)(=O)c1ccccc1", "max response": "9.13%"}, {"compound": "NC(=O)Cn1c(=O)oc2ccccc21", "max response": "-2.47%"}, {"compound": "C/C(=N\\NC(=S)NCc1ccccc1)C1CCCCC1", "max response": "-2.61%"}, {"compound": "CC(=O)Oc1cccc(N2C(=O)C3CC=C(Cl)CC3C2=O)c1", "note": "(stereo unspecified)", "max response": "-3.93%"}, {"compound": "COC(=O)c1sc(N2CCN(Cc3ccccc3)CC2)nc1N", "max response": "-1.52%"}, {"compound": "Cn1c(CC(=O)Nc2ccc(F)cc2)nnc1SCC(=O)NC1CCCCC1", "max response": "-1.89%"}, {"compound": "Cc1ccc(C(=O)Nc2nnc(C3=COCCO3)o2)cc1C", "max response": "14.8% (active)"}, {"compound": "O=C(/C(=C/c1cccc(Cl)c1)c1nc2ccccc2[nH]1)c1ccccc1", "max response": "46.6% (active)"}, {"compound": "CC(C)c1ccc(C2C(C(=O)c3ccco3)=C(O)C(=O)N2CC2CCCO2)cc1", "note": "(stereo unspecified)", "max response": "10.1%"}, {"compound": "CCOc1ccc(NC(=O)COc2ccc(C(=O)NC3CCCc4ccccc43)cc2OC)cc1", "note": "(stereo unspecified)", "max response": "-1.56%"}, {"compound": "Cc1ccc(SCc2c(C(=O)N/N=C/C3CC=CCC3)nnn2-c2nonc2N)cc1", "note": "(stereo unspecified)", "max response": "-2.54%"}, {"compound": "CC(=O)NS(=O)(=O)c1ccc(NC(=O)C2C3C=CC(C3)C2C(=O)O)cc1", "note": "(stereo unspecified)", "max response": "-2.43%"}, {"compound": "COc1ccccc1CSc1nc2ccccc2[nH]1", "max response": "41% (active)"}, {"compound": "C=CS(=O)c1sc(Cl)c(N2CCOCC2)c1[N+](=O)[O-]", "note": "(stereo unspecified)", "max response": "-4.64%"}, {"compound": "COc1ccc(Oc2coc3cc(OC(=O)c4cncc(Br)c4)ccc3c2=O)cc1", "max response": "5.74%"}, {"compound": "Cc1cc(N2C(=O)C(O)=C(C(=O)c3ccc(C)o3)C2c2ccc(OCc3ccccc3)cc2)no1", "note": "(stereo unspecified)", "max response": "-0.599%"}, {"compound": "CC(C)n1c(=S)[nH]c2cc(C(F)(F)F)ccc21", "max response": "12.9%"}, {"compound": "CC1(C)CC(CNCCC(c2ccc(F)cc2)c2ccco2)CCO1", "note": "(stereo unspecified)", "max response": "0.614%"}, {"compound": "COc1cc(NC(=O)Nc2ccc(C)cc2)cc([N+](=O)[O-])c1", "max response": "24%"}, {"compound": "CSc1nc(C)cc(SC(C(C)=O)C(=O)Nc2ccccc2)n1", "note": "(stereo unspecified)", "max response": "31.9% (active)"}, {"compound": "CCN(C(=O)COC(=O)/C=C/c1nc2ccccc2s1)C1CCS(=O)(=O)C1", "note": "(stereo unspecified)", "max response": "-3.69%"}, {"compound": "Nc1nc(-c2sc3nc4c(cc3c2N)CCCC4)nc(N2CCOCC2)n1", "max response": "17.7% (active)"}, {"compound": "S=C(NCCc1ccccc1)N1CCn2cccc2C1c1ccncc1", "note": "(stereo unspecified)", "max response": "6.15%"}, {"compound": "COc1ccc(C(=O)/C=C/c2ccc(-c3ccccc3)cc2)cc1CSCC(=O)O", "max response": "16.5%"}, {"compound": "Cc1cc(Nc2ccccc2)nc(N)n1", "max response": "7.42%"}, {"compound": "CC(C)COC(=O)n1c(=O)oc2ccc(S(=O)(=O)N3CCCCC3)cc21", "max response": "-3.35%"}, {"compound": "CC(Sc1nnc2c(n1)C1CCC2(C)C1(C)C)C(=O)Nc1ccccc1", "note": "(stereo unspecified)", "max response": "-1.8%"}, {"compound": "O=C1c2ccccc2C2=Nc3ccccc3SC(c3ccccc3F)C12", "note": "(stereo unspecified)", "max response": "9.05%"}, {"compound": "Cn1cccc1C(=O)NC(=O)COC(=O)Cc1coc2ccc3ccccc3c12", "max response": "4.33%"}, {"compound": "Cc1cc(C)cc(Oc2c(C(F)(F)F)oc3cc(OCC(=O)O)ccc3c2=O)c1", "max response": "-1.36%"}, {"compound": "COc1ccc(CNC(=O)CN(c2ccc(OC)c(Cl)c2)S(=O)(=O)c2ccc(C)cc2)cc1", "max response": "6.81%"}, {"compound": "CCCSc1nc(NCc2ccco2)c2c3c(sc2n1)COC(C)(CC)C3", "note": "(stereo unspecified)", "max response": "24.2%"}, {"compound": "O=C1C2N=NN(CC(=O)N3N=C(c4cccc5ccccc45)CC3c3ccccc3)C2C(=O)N1c1ccccc1", "note": "(stereo unspecified)", "max response": "-3.29%"}, {"compound": "CCCSc1nc2sc3c(c2c(=O)n1-c1ccc(OC)cc1)CCN(C)C3", "max response": "0.929%"}, {"compound": "COc1ccc(NC(=O)C2CCC(CNC(=O)[C@@H]3Cc4ccccc4CN3)CC2)cc1", "note": "(stereo partly specified)", "max response": "15.5%"}, {"compound": "O=C(O)c1ccc(NC(=O)C2CCCCC2)cc1", "max response": "-1.35%"}, {"compound": "O=C(CCC1CCN(C(=O)c2cccc(Cl)c2F)CC1)Nc1ccccc1", "max response": "3.41%"}]}]}
